# Assay outcomes deposited in PubChem BioAssay by National Center for Advancing Translational Sciences (NCATS).
# HCMV antiviral = blocks human cytomegalovirus replication | HFF cells, HCMV-luciferase reporter, 72 h; stronger effect = lower value | 4.5% of 410,000 active | AID 1259415 | activity change, negative = inhibition, % at 57.5 µM; in the data active = activity change below about -60%; inconclusive = no clear call, values can overlap the other calls; inactive = above about -39%
#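 Inhibition of viral replication was scored as loss of reporter luminescence in HFFs infected with HCMV-luciferase (MOI 1 PFU/cell) for 72 h; compounds tested at 2 doses, normalized to buffer and Salinomycin controls.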
# LASV entry inh = blocks Lassa virus binding to or entry into cells; Lassa virus pseudotype entry inhibition, cell reporter; Potency, µM (doses to about 37.9 µM), actives largely listed as inhibitors; 1.2% of 300,000 active; calls by dose curve; tested in HEK293 cells; note: nearly all actives have a fitted effect of over 50% in size
# HCV inhibitor = blocks hepatitis C virus; Huh7.5.1 HCVcc-Cre infection, luciferase reporter, 44 h; Potency, µM (series often up to 41.8 µM), actives largely listed as inhibitors; 3.4% of 340,000 active; active = well fitted inhibition curve with a large enough effect; inconclusive = small, poorly fitted or top-dose-only effect, or another doubt; inactive = no such curve, though single readings can be large or run the other way
#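 Infectious HCVcc-Cre (~0.5 moi) was added to cells just after compound, with cells seeded 4 h earlier at 1,000 per well. Luciferase activity after 44 h culture reported infection; substrate was incubated 15 min at room temperature before reading.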
# MARV entry inh = inhibitors of Marburg virus binding or cell entry | Potency, µM (series often up to 37.8 µM), most hits filed as inhibitors | 1.8% of 300,000 active | Marburg virus pseudotyped entry inhibition, cell reporter; calls by dose curve; tested in HEK293 cells
# SARS PLP yeast = inhibitors of SARS-CoV papain-like protease in yeast | S. cerevisiae expressing SARS-CoV PLpro, growth rescue | Potency, µM (doses to about 32.9 µM), hits mostly activators | 0.19% of 330,000 active | AID 485353; calls by dose curve; note: nearly all actives have a fitted effect of over 55% in size
# FMDV inh = blocks foot and mouth disease virus | FMDV antiviral cell-based qHTS | Potency, µM (titrated, usually from 57.9 µM), hits mostly inhibitors | 1.2% of 410,000 active | AID 1159524; calls by dose curve; tested in HEK293T cells; note: read-out not given here; nearly all actives have a fitted effect of over 45% in size
# Numbers stand for hits; – = inactive; ? = inconclusive; · = no result given. Rows were chosen to be rich in hits. Some 8% of all compounds tested hit in one or more screens of this group.
SMILES,HCMV antiviral,LASV entry inh,HCV inhibitor,MARV entry inh,SARS PLP yeast,FMDV inh
Cc1cn(C2CC(O)C(CO)O2)c(=O)n(Cc2ccccc2)c1=O (stereo not given),–,–,–,?,·,–
COc1ccc(Cn2c(N)c(C(=O)NCc3ccco3)c3nc4ccccc4nc32)cc1,–,?,?,?,–,–
Cc1cc(C)nc(N2CCCC(C(=O)Nc3ccc4nc(C)c(C)nc4c3)C2)n1 (stereo not given),–,–,5.6µM,?,–,–
COc1ccc(Cl)cc1NC(=O)c1c(NCc2sccc2C)sc2c1CCCC2,–,–,·,·,·,–
Cc1nnc(N2CCCC(C(=O)Nc3cc(F)ccc3F)C2)c2nn(-c3ccccc3)c(C)c12 (stereo not given),–,–,11µM,·,–,–
CC(C)(C)c1cc(CCC(=O)Nc2ccncc2)cc(C(C)(C)C)c1O,-63,·,?,·,·,–
COC(=O)C1=C(c2ccc(F)cc2OCc2ccccc2)C[C@@H]2CC[C@H]1N2C(=O)NCc1ccccc1Cl,-63,·,?,·,–,–
CC(=O)Oc1ccc(OC(C)=O)c(SCCCCCCl)c1,-72,?,11µM,?,–,?
CC1Sc2ccc(S(=O)(=O)CCC(=O)N3CCN(c4cccc(Cl)c4)CC3)cc2NC1=O (stereo not given),-63,·,?,·,–,25µM
Cc1cc(=O)oc2cc(O)cc(O)c12,–,·,–,·,·,–
CC(C)(C)c1ccc(NC(=O)N2CCN(c3ccc([N+](=O)[O-])cn3)CC2)cc1,-94,?,?,–,–,22µM
COc1cccc(NC(=O)C2CCCN(c3ncnc4onc(C)c34)C2)c1 (stereo not given),–,?,·,·,·,?
COC(=O)c1cc(CNC(=O)c2cccc(C)c2)cc(NC(=O)c2ccncc2)c1,·,·,·,·,·,–
CCCCCCc1c(C)c2c(cc(C)c3c(C)coc32)oc1=O,–,?,·,–,·,–
COc1ccc(Cl)cc1NC(=O)Cn1nc(Cc2ccncc2)c2ccccc2c1=O,?,–,·,?,·,–
CC1(C)CC(NC(=O)c2ccc(Cl)c(S(=O)(=O)N(Cc3ccccc3)c3ccccc3)c2)CC(C)(C)N1,–,–,?,8.9µM,·,–
O=C(NC(=S)N1CCN(c2ccccc2)CC1)c1ccc(S(=O)(=O)N2CCOCC2)cc1,–,·,–,·,–,–
Cc1ccc2ccc(C(Nc3ccccc3)c3ccccc3)c(O)c2n1 (stereo not given),–,·,·,·,·,–
COc1ccc(NS(=O)(=O)c2cccc(C(=O)N3CCC3)c2)cc1,–,–,?,–,–,–
COc1ccccc1N(Cc1ccccc1)S(=O)(=O)c1cccc(C(=O)Nc2cc(C)ccn2)c1,-90,?,?,?,–,?
CCC(Cn1nnc2ccccc2c1=O)NC(=O)Nc1ccc(C)cc1C (stereo not given),–,–,·,–,·,–
CSc1nnc(CNS(=O)(=O)c2ccc(F)cc2F)n1-c1ccccc1C,·,·,·,·,·,–
COc1cccc(-c2n[nH]c3c2CCC3)c1,–,–,–,–,–,–
CN1CCN(Cc2cc(=O)oc3cc4c(cc23)CCC4)CC1,–,–,?,?,–,–
OC1(c2ccc(F)cc2)CCNC1 (stereo not given),-66,–,–,–,–,–
SMILES,HCMV antiviral,LASV entry inh,HCV inhibitor,MARV entry inh,SARS PLP yeast,FMDV inh
COc1ccc(-c2cc(NC=O)c3ncc(-c4cccc(C(F)(F)F)c4)n3c2)c(OC)c1,–,·,·,·,·,?
CC(C)CCNC(=O)Cn1c2c(c(-c3ccccc3Cl)cc1=O)CCC2,-79.8,·,–,·,–,–
COCCn1c(=O)c(-c2ccc(Cl)cc2)nc2cnc(Oc3ccc(OC)cc3)nc21,·,·,·,·,·,–
COC(=O)C1=C(C)N(Cc2ccccc2)C(=NCc2ccccc2)N[C@H]1c1ccccc1,-70,·,?,?,–,–
O=C(Nc1ccc(Cl)c(S(=O)(=O)N2CCOCC2)c1)c1ccc(Cl)nc1,?,?,11µM,?,–,18µM
O=C(O[C@H]1CC[C@@]23CCCN2C(=O)CCC[C@H]3[C@H]1Cc1ccccc1)N1CCN(c2ccccc2)CC1,–,·,·,·,·,·
COC(=O)C1=C(c2ccc(F)cc2OCc2ccccc2)C[C@@H]2CC[C@H]1N2C(=O)N1CCCC1,–,·,11µM,·,–,?
CCCOc1ccc(C(=O)c2ccccc2C(=O)OC2CCOC2=O)cc1OCCC (stereo not given),–,–,?,–,–,–
Cc1cc2oc(=O)cc(CN3CCCCC3)c2cc1C,–,·,–,·,–,–
COc1cc(/C=N/NC(=O)c2ccccc2)ccc1O,–,·,–,·,–,–
